# ± gives the standard deviation of the averaged measurements.
# Tested on: Listeria monocytogenes 10403S
# Assay: growth inhibition relative to ceftriaxone-alone control; higher = stronger potentiation of ceftriaxone growth inhibition
# Details: 10 µM; ceftriaxone 1 ug/ml; 12 h
# 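Note: End-point A600 read in BHI broth at 37 °C with 2% DMSO, inhibition computed as (1 − OD with compound plus ceftriaxone ÷ OD with ceftriaxone only) × 100.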
row,SMILES,growth inhibition [%]
1,COc1cc(Nc2nccc(-c3cnn4ncccc34)n2)cc(OC)c1,-13.8 ± 16
2,CCn1nnc2c(N3CCOCC3)nc(-c3ccc(NC(=O)Nc4ccc(C(=O)N5CCN(C)CC5)cc4)cc3)nc21,20.2 ± 19
3,Nc1nonc1-c1nc2cnccc2n1C1CC1,-9.63 ± 4.1
4,Cn1cnc(N)c2ncnc1-2 [3-Methyladenine],4.53 ± 5.3
5,CN(C)C1CCN(C(=O)c2ccc(NC(=O)Nc3ccc(-c4nc(N5CCOCC5)nc(N5CCOCC5)n4)cc3)cc2)CC1,22.7 ± 7.4
6,Cc1ccc(C(=O)Nc2ccc(CN3CCN(C)CC3)c(C(F)(F)F)c2)cc1C#Cc1cnc2cccnn12,94.4 ± 3.5
7,NC(=O)c1ccc(Oc2nccc(-c3c(-c4ccc(F)cc4)ncn3C3CCNCC3)n2)cc1,-2.66 ± 0.33
8,Cc1nc(NC(=O)N2CCC[C@H]2C(N)=O)sc1-c1ccnc(C(C)(C)C(F)(F)F)c1,24.9 ± 21
9,Fc1ccc(-c2ncn(C3CCNCC3)c2-c2ccnc(Oc3ccc(F)c(F)c3)n2)cc1,10.7 ± 16
10,CCS(=O)(=O)c1ccc(OC)c(Nc2ncc(-c3ccccc3Cl)o2)c1,-2.57 ± 15
11,COc1cc(Nc2ncc3c(C)nc(-c4cccc(Oc5ccccc5)c4)n3n2)cc(OC)c1OC,-18.3 ± 17
12,CNC(=O)c1sc(-n2cnc3cc(OC)c(OC)cc32)cc1OCc1ccccc1C(F)(F)F,-11 ± 18
13,CC(C)c1ccc2c(c1)NC(=O)/C2=N/Nc1ccc(S(N)(=O)=O)cc1,-0.275 ± 0.88
14,NS(=O)(=O)c1ccc(N/N=C2\C(=O)Nc3ccc(C(=O)NCCc4c[nH]cn4)cc32)cc1,14.1 ± 4.2
15,CCc1cccc(CC)c1/C=C/c1cncc(C(=O)NC)c1,14.6 ± 2.7

# Source: the supplement of paper PMC5641865, “A screen for kinase inhibitors identifies antimicrobial imidazopyridine aminofurazans as specific inhibitors of the Listeria monocytogenes PASTA kinase PrkA” (The Journal of Biological Chemistry, 2017)
